Screening data: PubChem, National Center for Advancing Translational Sciences (NCATS)
Hits are enriched below; roughly 7.3% of the tested compounds scored in any of these assays.
3T3 cytotox: NIH 3T3 cell cytotoxicity. NIH 3T3 viability, CellTiter-Glo ATP luminescence, 48-72 h. actives 4.3% (n = 94,000). Potency, µM (series often up to 96.7 µM), actives largely listed as inhibitors. AID 1345082; further: nearly all actives have a fitted effect of over 55% in size
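ATP-dependent luminescence (CellTiter-Glo) served as the viability signal for NIH 3T3 cells treated with compound for 48 or 72 hr at 37 °C.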
IP6K1 inhibitor: blocks human inositol hexakisphosphate kinase 1. Q92551. IP6K1 kinase, ADP-Glo luminescence, 2 h; active compounds read low. activity change, % (series mostly up to about 58 µM). actives 0.81% (n = 140,000). AID 1645851; in the data active means activity change below about -25%
Target sequence (Q92551 whole entry, looked up): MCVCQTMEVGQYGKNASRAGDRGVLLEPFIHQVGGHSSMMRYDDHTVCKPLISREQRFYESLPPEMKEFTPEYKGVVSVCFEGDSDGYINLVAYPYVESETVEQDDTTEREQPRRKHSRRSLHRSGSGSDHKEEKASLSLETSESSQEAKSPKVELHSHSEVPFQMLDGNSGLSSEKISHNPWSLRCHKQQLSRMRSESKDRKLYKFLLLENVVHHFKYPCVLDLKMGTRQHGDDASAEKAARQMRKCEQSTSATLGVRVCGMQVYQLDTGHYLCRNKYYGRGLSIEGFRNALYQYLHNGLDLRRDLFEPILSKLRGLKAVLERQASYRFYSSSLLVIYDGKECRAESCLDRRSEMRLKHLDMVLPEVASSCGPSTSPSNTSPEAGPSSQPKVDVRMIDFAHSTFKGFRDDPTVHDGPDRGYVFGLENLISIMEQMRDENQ
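ADP-Glo luminescence measures ADP made by human IP6K1 during a 2 h RT reaction with ATP/IP6 (mix at 1.3 mM/130 uM); top library doses 57.5 and 19.1 uM final.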
HEK cytotox: kills HEK 293 cells; Potency, µM (doses to about 115 µM), hits mostly inhibitors; actives 6.6% (n = 94,000); HEK 293 viability, ATP luminescence (CellTiter-Glo), 48-72 h; further: nearly all actives have a fitted effect of over 60% in size
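250 HEK 293 cells/well; compound by pintool; incubated 48 or 72 hr at 37 degree Celsius; CellTiter-Glo added, 10 min RT, luminescence imaged.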
HEK293 viab: cell viability loss counter-screen | HEK-293-SNCA-luc viability, GF-AFC fluorescence, 24 h | Potency, µM (titrated, usually from 57.1 µM), usual class: cytotoxic | actives 0.12% (n = 150,000); further: nearly all actives have a fitted effect of over 30% in size
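HEK-293-SNCA-luc cells (1500/well) plated 24 h, then exposed 24 h to a dilution series; GF-AFC added 30 min at 37C, fluorescence 405/540 nm; normalised to medium-only and DMSO wells, Hill fit.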
FLuc inh: blocks purified firefly luciferase enzyme activity; purified P. pyralis luciferase, luminescence, biochemical; Potency, µM (titrated, usually from 115 µM), most hits filed as inhibitors; actives 2.5% (n = 76,000); further: nearly all actives have a fitted effect of over 65% in size
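Biochemical qHTS: compound (6-point titration) added to 10uM D-luciferin plus 10uM ATP in Tris acetate pH 7.5 buffer with Mg, Tween-20 and BSA, then purified enzyme at 10nM; light output imaged.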
SNCA expr inh: SNCA gene expression inhibition; Potency, µM (series often up to 57.2 µM), usual class: inhibitors; actives 0.17% (n = 140,000); AID 1671194; HEK-293 SNCA-luciferase knock-in, luminescence, 24 h; further: nearly all actives have a fitted effect of over 45% in size
Each line names hits and unclear results; the compound was inactive in the other large screens; ! = a repeat was not active. Unless noted, the call rests on the fitted dose curve; in most records, active means well fitted curve in the direction sought with a large enough effect; inconclusive means small, poorly fitted or top-dose-only effect, or another doubt; inactive means no such curve, though single readings can be large; an effect the other way counts as inactive or inconclusive.

COCCC(=O)NC[C@@H]1C=C(C)[C@H](CC(=O)N(C)Cc2cccnc2)C[C@H]1C(C)C	HEK293 viab inconclusive, FLuc inh 56µM
Cc1ccc(CNC(=O)c2ccc3c(c2)CN(C2CCC2)CCO3)cc1	SNCA expr inh inconclusive
COc1ccccc1N1CCCc2ncc(C(=O)Nc3cccc(C(F)(F)F)c3)cc21	3T3 cytotox inconclusive, HEK cytotox inconclusive
COc1cccc(C(=O)N2CCN(c3ccc4nnc(-c5ccccc5)n4n3)CC2)c1	3T3 cytotox inconclusive, HEK cytotox inconclusive (no result: HEK293 viab, FLuc inh, SNCA expr inh)
CC1Oc2ccc(NC(=O)c3ccccc3Cl)cc2CN(Cc2ccc(F)cc2)C1=O (configuration not stated)	3T3 cytotox inconclusive, HEK cytotox 39.8µM
C=CCC1(CO)CCCN(Cc2cc(C3CCCCC3)no2)C1 (configuration not stated)	3T3 cytotox inconclusive, HEK cytotox 40µM
COc1ccc(C(=O)N2CCC3(CC2)NCCc2c3[nH]c3ccccc23)cc1F	3T3 cytotox inconclusive, HEK cytotox 13µM, SNCA expr inh inconclusive
O=C1COc2ccc(NCCOc3ccccc3)nc2CN1Cc1ccccc1F	3T3 cytotox inconclusive, HEK cytotox inconclusive, SNCA expr inh inconclusive
O=C(Cn1nc2c(cc1=O)CCCCC2)NCc1ccc(C(=O)O)cc1	none
CCC(=O)N1CCC(Oc2ncccc2C(=O)N(C)C)C1 (configuration not stated)	none
Cc1ccc(-c2ncc(NC(=O)c3cc(F)ccc3F)cn2)cc1	FLuc inh inconclusive
O=C(NCCc1ccncc1)C1c2ccccc2C(=O)N(C2CCCCC2)C12CCCCC2 (configuration not stated)	3T3 cytotox inconclusive, HEK cytotox 40µM, HEK293 viab inconclusive
COc1ccc(-c2cn3cc(C(=O)NCC4CCCCC4)nc3s2)cc1	HEK cytotox inconclusive (no result: FLuc inh)
COc1ccc(CNC(=O)N2CCC(c3noc(-c4ccccc4)n3)C2)cc1 (configuration not stated)	3T3 cytotox inconclusive, HEK cytotox 45µM, SNCA expr inh inconclusive
O=C([C@@H]1C[C@H](Oc2ccccc2)CN1C(=O)C1CCCCC1)N1CCCC1	3T3 cytotox inconclusive
Cc1nn2c(c1-c1cccnc1N1CCOCC1)N(C(=O)Cc1cccc(Cl)c1)CCC2	3T3 cytotox inconclusive
CCCNC(=O)C1c2ccccc2C(=O)N(C2CCCCC2)C12CCCCC2 (configuration not stated)	3T3 cytotox inconclusive, HEK cytotox 40µM
CN1C[C@@H](NS(=O)(=O)Cc2ccccc2)C[C@H]1c1nc(-c2ccccc2)no1	3T3 cytotox inconclusive, HEK cytotox inconclusive
COc1ccc(-c2nnc([C@H]3CCN(S(=O)(=O)Cc4ccccc4)C3)o2)cc1	3T3 cytotox inconclusive, HEK cytotox inconclusive, FLuc inh 50µM
CC(C)n1nc(OC(C)(C)C(=O)Nc2cccnc2)c2cc(CN3CCOCC3)ccc21	3T3 cytotox 28µM
COc1ccc(-c2noc([C@@H]3C[C@@H](O)CN3C3CCCCC3)n2)cc1	3T3 cytotox inconclusive, HEK cytotox inconclusive, FLuc inh 71µM
O=C(Nc1ccccc1)C1(CCO)CC12CCOCC2 (configuration not stated)	none (no result: FLuc inh)
CN1CCN(c2ccc3ncc(Nc4ccc(F)cc4)n3n2)CC1	3T3 cytotox 100µM, HEK cytotox 112µM
COc1cccc(-c2cn3cc(C(=O)NCC4CC4)nc3s2)c1	3T3 cytotox inconclusive, HEK cytotox 71µM (no result: FLuc inh)
COc1ccc(CN2C(=O)CO[C@H](c3ccc(NC(=O)c4ccc(OC)cc4)cc3)[C@H]2CO)cc1	3T3 cytotox inconclusive, HEK cytotox inconclusive, FLuc inh inconclusive
COc1ccc(-c2nc(-c3nnn4c3COC(c3ccc(C)cc3)C4)no2)c(OC)c1 (configuration not stated)	none
CCNC(=O)N1CCOc2ccc(CCC(=O)NCc3nc4ccccc4n3C)cc2C1	SNCA expr inh inconclusive
CCOC(=O)c1cc(-c2ccc(C)cc2)n(CCC(=O)Nc2nc3c(C)cccc3s2)c1C	SNCA expr inh 14µM (no result: 3T3 cytotox, HEK cytotox, FLuc inh)
COc1ncccc1-c1cc2c(nc1OC)nc(CCc1ccccc1)n2C	3T3 cytotox inconclusive, HEK cytotox inconclusive
CN(C)CCNC(=O)C1(C)CN(Cc2ccccc2)Cc2ccc(Nc3ccccc3)nc21 (configuration not stated)	3T3 cytotox 16µM, HEK cytotox 28µM, SNCA expr inh inconclusive
COc1ccc(C(=O)Nc2ccc([C@H]3OCC(=O)N(C(C)C)[C@@H]3CO)cc2)cc1	3T3 cytotox inconclusive, HEK cytotox inconclusive, FLuc inh 25µM
COc1ccc(CC(=O)N2CCC3(C2)C(=O)N(CCc2ccccc2)c2ccccc23)cc1 (configuration not stated)	3T3 cytotox inconclusive, HEK cytotox 40µM!
Cc1ccc(CN2CC(Oc3ccccc3C(=O)N3CCOCC3)C2)cc1C	3T3 cytotox inconclusive, HEK cytotox 44.7µM, HEK293 viab inconclusive
COc1ccc(CN2CCOc3nc(-c4cccc(NC(C)=O)c4)ncc3C2=O)cc1	3T3 cytotox inconclusive, HEK cytotox 100µM
CN(Cc1noc2c1CCCC2)C(=O)Cn1cccc(C(F)(F)F)c1=O	none
COCCc1noc([C@@H]2CC(F)(F)CN2C(=O)c2ncccc2F)n1	none
COc1ccc(-c2nnc3ccc(N4CCCC4)nn23)nc1	3T3 cytotox 32µM
CNC(=O)[C@@H](c1ccc(Cl)cc1)N1CCC[C@H]1C(=O)N1CC[C@@H](O)C1	none
COc1ccccc1-c1cccc(C(=O)N2CCC[C@H]2C(=O)NCCc2ccc(F)cc2)c1	3T3 cytotox inconclusive, HEK cytotox inconclusive (no result: FLuc inh)
O=C([C@@H]1OCCN(C2CC2)[C@H]1c1ccccc1)N1CCC(Cc2ccccc2)CC1	3T3 cytotox inconclusive, HEK cytotox inconclusive (no result: FLuc inh)
CCNC(=O)N1CCCC(Cc2noc(-c3cnccn3)n2)C1 (configuration not stated)	none
COc1ccccc1C(=O)N1CCN(C(=O)c2nnn3c2COC(c2ccc(C)cc2)C3)CC1 (configuration not stated)	3T3 cytotox inconclusive, HEK cytotox inconclusive
c1ccc2ncc(CNC[C@H]3Cn4c(-c5ccc6c(c5)OCCO6)cnc4CO3)cc2c1	3T3 cytotox inconclusive, HEK cytotox 50µM, HEK293 viab inconclusive, FLuc inh inconclusive, SNCA expr inh inconclusive
